Among the test systems are NCI-H23 lung; NCI-H226 lung; NCI-H322M lung; HOP-62 NSCLC; NCI-H460 lung; HOP-92 NSCLC; NCI-H522 lung; A549/ATCC NSCLC; 786-0 renal; COLO 205 colon.
Holding throughout (assay): NCI-60 one-dose screen, 48 h (100 = growth as untreated, 0 = no growth, -100 = all killed)
Holding throughout (details): 10 µM unless noted

About 83,000 compounds went through this panel and 20% of them were active in at least one assay; those are over-represented in the sample as a whole.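 96-well plates, one dose, 48 hours. Percent growth reported; active if below 10.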 Unmarked numbers belong to inactive results. The source made the active and inactive calls.

`Nc1nc(N)c2cc(Sc3ccc(Cl)cc3)ccc2n1`: the growth with NCI-H23 lung is 33.6%; in the test on NCI-H226 lung it was 48.9%; in the test with NCI-H322M lung, 27.7%; in the test with HOP-62 NSCLC, 53.1%; in the test with NCI-H460 lung, 13.4%; with HOP-92 NSCLC it was 6.59% (active). Moreover, the growth is 21% in the test on NCI-H522 lung, 15.2% with A549/ATCC NSCLC, 28% in the test with 786-0 renal and -45.6% (active) in the test with COLO 205 colon.

On to `C[C@@H]1C[C@H](N)C[C@H](c2ccncc2NC(=O)c2ccc(F)c(-c3c(F)cccc3F)n2)C1`, for which the growth in the test with NCI-H23 lung was 73.3%; in the test on NCI-H226 lung, 53.6%; with NCI-H322M lung, 71%; in the test on HOP-62 NSCLC it was 49.1%; in the test on NCI-H460 lung, 62.5%; in the test on HOP-92 NSCLC it was 10.4%. In addition, the growth in the test on NCI-H522 lung was 46.4%; with A549/ATCC NSCLC, 48.7%; with 786-0 renal, 56.1%; in the test with COLO 205 colon, -33.4% (active).

As for `C#CC[C@@H]1C[C@]2(C)[C@H]3CC[C@@H]4[C@H]5C(C(=C)C)CC[C@]5(C(=O)NCCN(CCN)CCN)CC[C@@]4(C)[C@]3(C)CC[C@H]2C(C)(C)[C@H]1OC(C)=O` (stereo not given in full), the growth in the test on NCI-H23 lung is 77.3%; with NCI-H226 lung, 65.9%; in the test on NCI-H322M lung, 71.4%; with HOP-62 NSCLC it was 83.3%; in the test with NCI-H460 lung, 81.8%; in the test on HOP-92 NSCLC, 66.3%. The growth in the test on NCI-H522 lung is 61.7%; with A549/ATCC NSCLC, 53.4%; in the test with 786-0 renal, 90.3%; in the test with COLO 205 colon it was 69.3%.

For the compound `COc1ccc(C2C3=C(COC3=O)N(CCO)c3cc(OC)c(OC)cc32)cc1` (stereo not given), the growth is 106% with NCI-H23 lung; 101% with NCI-H226 lung; 104% in the test on NCI-H322M lung; 95.7% with HOP-62 NSCLC; 105% in the test on NCI-H460 lung; 86.9% in the test with HOP-92 NSCLC. Further, the growth with NCI-H522 lung was 92.8%; with A549/ATCC NSCLC it was 108%; in the test with 786-0 renal, 96.3%; in the test with COLO 205 colon, 110%.

With `COC(=O)c1ccc(NC(N)=NCCC(C)(C)c2ccc(C(F)(F)F)cc2)nc1`, the growth in the test on NCI-H23 lung is 17.5%; in the test on NCI-H226 lung it was 37.4%; in the test with NCI-H322M lung, 74.5%; in the test on HOP-62 NSCLC, 63.7%; with NCI-H460 lung, 31.6%; in the test on HOP-92 NSCLC it was 39%. The growth with NCI-H522 lung was 39%; with A549/ATCC NSCLC it was 54.2%; in the test on 786-0 renal, 56.9%; in the test with COLO 205 colon, -71.2% (active).

Consider `COc1ccc(C2CC(c3cccc(Nc4ccnc5cc(Cl)ccc45)c3)=NN2c2ccccc2)cc1` (stereo not given), for which the growth is 80% in the test on NCI-H23 lung; 89% in the test on NCI-H226 lung; 75% in the test on NCI-H322M lung; 60% in the test with HOP-62 NSCLC; 43.7% with NCI-H460 lung; 57.8% with HOP-92 NSCLC. Further, the growth in the test with NCI-H522 lung was 54.4%; with A549/ATCC NSCLC, 52.1%; with 786-0 renal, 91.8%; in the test on COLO 205 colon it was 80.4%.

In the case of `O=C(/C=C/c1cccc([N+](=O)[O-])c1)c1ccc(Nc2nc(N3CCCCC3)nc(N3CCCCC3)n2)cc1`, the growth was 98.7% in the test with NCI-H23 lung; 74.2% in the test with NCI-H226 lung; 103% with NCI-H322M lung; 105% in the test on HOP-62 NSCLC; 96% in the test on NCI-H460 lung; 102% with HOP-92 NSCLC. In addition, the growth was 87.2% in the test on NCI-H522 lung, 85.7% with A549/ATCC NSCLC, 93.9% with 786-0 renal and 108% with COLO 205 colon.

On to `CC[C@H](Nc1nc(N)nc(N)c1Cl)c1nc2cccc(NCc3ccc(C(=O)NO)cc3)c2c(=O)n1-c1ccccc1`, for which the growth is -71.6% (active) in the test on NCI-H23 lung; 4.53% (active) in the test on NCI-H226 lung; 35.8% in the test with NCI-H322M lung; 11.6% with HOP-62 NSCLC; 1.8% (active) in the test on NCI-H460 lung; -15.7% (active) with HOP-92 NSCLC. The growth in the test on NCI-H522 lung is -13.5% (active); in the test with A549/ATCC NSCLC it was -4.67% (active); in the test on 786-0 renal it was 3.36% (active); in the test with COLO 205 colon it was -20.1% (active).

In the case of `Clc1ccc2c(c1)-n1cccc1C(c1ccc3ccccc3c1)=NC2`, the growth is 74.4% in the test with NCI-H23 lung; 146% in the test with NCI-H226 lung; 122% in the test with NCI-H322M lung; 101% with HOP-62 NSCLC; 96.7% in the test with NCI-H460 lung; 89.6% in the test on HOP-92 NSCLC. The growth with NCI-H522 lung was 41.3%; in the test with A549/ATCC NSCLC, 121%; with 786-0 renal, 88.7%; with COLO 205 colon it was 102%.

With `CCCCN(CCCC)CCCN=c1nc2c(c(N)n1-c1ccccc1)c(=S)n(-c1ccccc1)c(=S)n2-c1ccccc1`, the growth in the test on NCI-H23 lung is -56.3% (active); in the test on NCI-H226 lung it was -82.5% (active); in the test on NCI-H322M lung, -57.8% (active); in the test on HOP-62 NSCLC it was -99.6% (active); in the test with NCI-H460 lung, -95.7% (active); in the test with HOP-92 NSCLC it was -66.9% (active). The growth in the test on NCI-H522 lung is -54.8% (active); in the test with A549/ATCC NSCLC it was -38.4% (active); in the test with 786-0 renal it was -100% (active); in the test with COLO 205 colon, -74.1% (active).

Regarding `COc1ccc2nc(C)cc(Nc3ccccc3O)c2c1`, the growth is 100% in the test with NCI-H23 lung; 0.475% (active) in the test with NCI-H226 lung; 59.9% in the test on NCI-H322M lung; -61.9% (active) in the test with HOP-62 NSCLC; 20.6% in the test on NCI-H460 lung; -23.7% (active) in the test with HOP-92 NSCLC. Moreover, the growth was 47.3% in the test on NCI-H522 lung, 3.25% (active) in the test on A549/ATCC NSCLC, -67% (active) in the test with 786-0 renal and 89.9% in the test with COLO 205 colon.

As to `CC(COC(=O)c1ccccc1)N1CC2CCC(C1)O2` (stereo not given), the growth is 107% in the test with NCI-H23 lung; 98.2% in the test with NCI-H226 lung; 97.8% in the test on NCI-H322M lung; 95.1% in the test on HOP-62 NSCLC; 104% in the test on NCI-H460 lung; 91.1% in the test on HOP-92 NSCLC. Further, the growth is 104% in the test with NCI-H522 lung, 100% in the test on A549/ATCC NSCLC, 99.8% in the test on 786-0 renal and 104% in the test with COLO 205 colon.

As to `CC(=O)OC1Oc2cc(C)c(C)cc2-c2oc(=O)c(-c3ccc(F)cc3)cc21` (stereo not given), the growth with NCI-H23 lung is 65.2%; with NCI-H226 lung, 102%; with NCI-H322M lung, 113%; in the test on HOP-62 NSCLC, 77.8%; with NCI-H460 lung it was 38%; with HOP-92 NSCLC, 80%. Further, the growth in the test on NCI-H522 lung was 14.7%; with A549/ATCC NSCLC it was 52.5%; with 786-0 renal, 56.3%; in the test with COLO 205 colon, 79.2%.

The values are drawn from PubChem BioAssay (NCI).
